A selection: hits, their analogues and other compounds. The true share with any hit is near 12%.
G9a block: G9a (human) methyltransferase inhibition; Q96KQ7; G9a H3K9 monomethylation, AlphaScreen, 2 h; Potency, µM (doses to about 102 µM), for the others: at the highest dose activity, negative = inhibition, actives largely listed as inhibitors; 350,000 tested, 8.8% active; AID 504332; also: % is scaled to controls: 0 for no effect and ±100 for the full control effect; nearly all actives have a fitted effect of over 75% in size
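Using a bead-based AlphaScreen, monomethylated H3K9 product from 2 h room-temperature reactions (G9a 20 nM, peptide 500 nM, SAM 20 uM) was detected with 0.5 ug/mL rabbit anti-H3K9me1 antibody.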
JMJD2A Tudor inh: blocks the human JMJD2A Tudor domain. O75164. AlphaScreen JMJD2A-Tudor / H3K4me3 peptide binding. Potency, µM (titrated, usually from 114 µM), for the others: top-dose activity change, negative = inhibition, hits mostly inhibitors. 390,000 tested, 4.4% active. AID 504339; also: % is scaled to controls: 0 for no effect and ±100 for the full control effect; nearly all actives have a fitted effect of over 50% in size
Sfp PPTase inh: inhibitors of Bacillus subtilis Sfp phosphopantetheinyl transferase; Potency, µM, for the others: largest response in the series, negative = inhibition, actives largely listed as inhibitors; AID 1490; Biochemical Sfp PPTase activity, qHTS; Q9F4F7; 310,000 tested, 3.5% active;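 also: the enzyme is Sfp with the accession as filed and its product quenches rhodamine fluorescence; 0% = enzyme reaction without inhibitor and -100% = no enzyme wells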
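Buffer: 50 mM Hepes-Na pH 7.6, 10 mM MgCl2, 0.01% Nonidet P-40, 0.01% BSA. Enzyme 15 nM, pre-exposed to compound 15 min; substrates then added and fluorescence change tracked over 30 min.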
HP1b binding inh: blocks HP1-beta chromodomain binding to methylated histone tails. P83916. AlphaScreen HP1-beta / biotin-H3K9me3 peptide binding. Potency, µM (highest dose often 114 µM), for inactives: at the top dose activity change, negative = inhibition, actives largely listed as inhibitors. 390,000 tested, 0.56% active. AID 540317; also: nearly all actives have a fitted effect of over 70% in size
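Compound inhibition of the preformed complex between 50 nM HP1-beta and 50 nM biotinylated H3K9me3 peptide was read by AlphaScreen. Buffer was PBS pH 7.4 with 0.01% Tween-20. Incubations ran 30 min at room temperature, with 10 ug/mL donor/acceptor beads.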
PLK1 PBD inh: PLK1 (human) polo-box domain binding inhibition | Plk1 PBD binding of FITC phosphopeptide, fluorescence polarization | P53350 | 360,000 tested, 2.8% active | Potency, µM, for the others: max response, negative = inhibition, hits mostly inhibitors; also: series mostly up to about 57 µM; % is scaled to controls: 0 for no effect and ±100 for the full control effect; nearly all actives have a fitted effect of over 65% in size
BAZ2B inh: inhibitors of human BAZ2B bromodomain; Q9UIF8; AlphaScreen BAZ2B-H3K14Ac peptide displacement; Potency, µM (series often up to 114 µM), for inactives: at the highest dose activity change, negative = inhibition, actives largely listed as inhibitors; 360,000 tested, 4.4% active; also: % is scaled to controls: 0 for no effect and ±100 for the full control effect; nearly all actives have a fitted effect of over 60% in size
Target sequence (Q9UIF8 whole entry, looked up): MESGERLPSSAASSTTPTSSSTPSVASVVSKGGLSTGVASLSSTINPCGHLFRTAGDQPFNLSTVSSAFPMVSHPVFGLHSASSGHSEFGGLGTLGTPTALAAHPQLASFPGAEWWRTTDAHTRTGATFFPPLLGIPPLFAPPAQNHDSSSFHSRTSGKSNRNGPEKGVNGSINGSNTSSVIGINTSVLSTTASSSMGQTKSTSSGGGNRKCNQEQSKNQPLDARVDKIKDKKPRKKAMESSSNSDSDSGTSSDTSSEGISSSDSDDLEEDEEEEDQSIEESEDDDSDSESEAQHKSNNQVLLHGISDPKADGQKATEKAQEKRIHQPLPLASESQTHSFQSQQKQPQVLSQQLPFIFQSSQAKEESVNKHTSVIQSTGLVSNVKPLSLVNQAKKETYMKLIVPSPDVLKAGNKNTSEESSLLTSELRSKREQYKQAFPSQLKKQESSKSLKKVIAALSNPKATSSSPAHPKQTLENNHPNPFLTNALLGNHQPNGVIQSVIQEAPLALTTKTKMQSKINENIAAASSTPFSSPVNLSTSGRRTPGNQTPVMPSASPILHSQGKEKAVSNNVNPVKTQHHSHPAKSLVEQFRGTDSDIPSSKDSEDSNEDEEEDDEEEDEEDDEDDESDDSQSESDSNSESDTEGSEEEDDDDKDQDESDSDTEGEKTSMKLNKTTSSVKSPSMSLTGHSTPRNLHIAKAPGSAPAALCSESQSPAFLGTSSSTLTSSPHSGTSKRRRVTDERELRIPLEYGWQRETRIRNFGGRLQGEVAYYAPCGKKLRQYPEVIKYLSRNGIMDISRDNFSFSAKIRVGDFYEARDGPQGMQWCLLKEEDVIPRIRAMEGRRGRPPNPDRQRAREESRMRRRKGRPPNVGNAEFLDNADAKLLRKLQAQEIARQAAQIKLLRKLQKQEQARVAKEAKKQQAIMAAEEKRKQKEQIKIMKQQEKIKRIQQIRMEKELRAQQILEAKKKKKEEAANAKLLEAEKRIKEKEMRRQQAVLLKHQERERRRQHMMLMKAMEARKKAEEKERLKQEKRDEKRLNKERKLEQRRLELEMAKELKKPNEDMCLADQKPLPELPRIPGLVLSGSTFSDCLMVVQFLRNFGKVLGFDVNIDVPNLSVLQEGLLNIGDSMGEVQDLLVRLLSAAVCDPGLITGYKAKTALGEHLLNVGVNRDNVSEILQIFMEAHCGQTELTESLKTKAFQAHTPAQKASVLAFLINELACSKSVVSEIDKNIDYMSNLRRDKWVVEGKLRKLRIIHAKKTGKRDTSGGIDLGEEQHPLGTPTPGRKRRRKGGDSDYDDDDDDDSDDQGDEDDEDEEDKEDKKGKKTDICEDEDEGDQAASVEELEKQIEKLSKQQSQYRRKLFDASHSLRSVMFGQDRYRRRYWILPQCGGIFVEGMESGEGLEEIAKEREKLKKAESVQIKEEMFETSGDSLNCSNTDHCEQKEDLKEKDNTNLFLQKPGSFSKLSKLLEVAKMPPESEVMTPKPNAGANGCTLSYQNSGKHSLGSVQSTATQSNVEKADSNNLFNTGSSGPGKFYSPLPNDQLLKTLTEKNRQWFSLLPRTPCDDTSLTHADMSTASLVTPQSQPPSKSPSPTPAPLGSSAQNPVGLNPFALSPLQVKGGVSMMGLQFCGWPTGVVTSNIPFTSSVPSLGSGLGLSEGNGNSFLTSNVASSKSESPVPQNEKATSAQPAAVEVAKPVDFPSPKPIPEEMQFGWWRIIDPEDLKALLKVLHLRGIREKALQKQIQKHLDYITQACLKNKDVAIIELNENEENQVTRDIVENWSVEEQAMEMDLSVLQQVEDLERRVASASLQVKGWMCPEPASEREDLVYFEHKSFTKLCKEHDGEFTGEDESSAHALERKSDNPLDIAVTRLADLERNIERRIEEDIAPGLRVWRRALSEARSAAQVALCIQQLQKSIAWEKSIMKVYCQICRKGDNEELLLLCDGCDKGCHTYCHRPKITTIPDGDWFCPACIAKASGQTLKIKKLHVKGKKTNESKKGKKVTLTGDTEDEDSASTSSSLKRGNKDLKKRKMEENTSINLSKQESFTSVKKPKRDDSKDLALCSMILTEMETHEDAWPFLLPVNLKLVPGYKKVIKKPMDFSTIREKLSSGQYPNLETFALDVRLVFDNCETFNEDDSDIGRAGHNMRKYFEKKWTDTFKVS
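Compounds, titrated to a top concentration of 110 uM, were incubated 30 min at room temperature with preformed BAZ2B/acetyl-K14 H3 peptide complex (50 nM each). Proximity signal was measured by AlphaScreen after 20 min with beads.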
* marks the source's active call; other numbers are inactive results; [ ] = remark or other dose. Calls follow the shape of the dose curve; as a rule, active = well fitted curve in the direction sought with a large enough effect; inconclusive = small, poorly fitted or top-dose-only effect, or another doubt; inactive = no such curve, though single readings can be large; an effect the other way counts as inactive or inconclusive. Potency is read from the fitted curve at half-maximal effect.

For COc1ccc(C2C(C(N)=O)=C(C)Nc3nc(-c4ccccc4Cl)nn32)cc1 (stereo unspecified) the results were G9a block 1.4%[59 µM], JMJD2A Tudor inh -4.5%, HP1b binding inh 40.8% and BAZ2B inh -17.6%.
`COc1ccc(Cn2c(SCc3ccc(C(=O)NCc4ccccc4F)cc3)nc3cccnc32)cc1` gave G9a block 6.2%[59 µM], JMJD2A Tudor inh -14.9%, HP1b binding inh 38.5% and BAZ2B inh -0.2%.
For O=C(O)C1OC(Oc2c(-c3ccc(O)c(O)c3)oc3cc(O)cc(O)c3c2=O)C(O)C(O)C1O (stereo unspecified) the results were G9a block 31.6µM*, JMJD2A Tudor inh 31.6µM*, Sfp PPTase inh -9.7%, HP1b binding inh inconclusive, PLK1 PBD inh -12.0% and BAZ2B inh 35.5µM*.
Cc1ccc(F)cc1NC(=O)CCc1c(C)nn(-c2ccc(N3CCCCC3)nn2)c1C was read as G9a block 3.8%, JMJD2A Tudor inh -25.7%, Sfp PPTase inh 3.3%, HP1b binding inh 61.0%, PLK1 PBD inh -2.1% and BAZ2B inh -14.6%.
For COc1ccc(COC(=O)CNC(=O)C2CCCCC2)cc1F the results were JMJD2A Tudor inh 2.7%, HP1b binding inh 23.4% and PLK1 PBD inh 2.7%.
Screening CC/C(O)=C(\C#N)c1nnc2n1CCCCC2 returned G9a block 2.4%[0.501 µM], JMJD2A Tudor inh 3.55µM*, Sfp PPTase inh 89.1µM*, HP1b binding inh -12.5%, PLK1 PBD inh -7.6% and BAZ2B inh 79.4µM*.
`CCN(C(=O)COC(=O)c1cc([N+](=O)[O-])ccc1N1CCOCC1)C1CCCCC1` gave G9a block -44.5%, JMJD2A Tudor inh -25.0%, HP1b binding inh 3.1%, PLK1 PBD inh -2.2% and BAZ2B inh -31.3%.
`Cc1[nH]n(C(N)=S)c(=O)c1N=Nc1cccc([N+](=O)[O-])c1C` gave G9a block 56.2µM*, JMJD2A Tudor inh inconclusive, Sfp PPTase inh 12.1%, HP1b binding inh 6.2%, PLK1 PBD inh -7.1% and BAZ2B inh inconclusive.
Screening COc1ccccc1CNCc1ccc(OC)c(OC)c1OC returned G9a block 10µM*, JMJD2A Tudor inh 14.1µM*, Sfp PPTase inh inconclusive, HP1b binding inh inconclusive, PLK1 PBD inh -1.6% and BAZ2B inh 79.4µM*.
`COc1ccccc1/C=C(/C(=O)OCC(=O)Nc1ccccc1C)c1ccccc1` gave G9a block inconclusive, JMJD2A Tudor inh -17.7%, Sfp PPTase inh -20.2%, HP1b binding inh 28.8%, PLK1 PBD inh 4.5% and BAZ2B inh -5.2%.
`CCN(c1ccc(OC)cc1)S(=O)(=O)c1nnc(NC(=O)COc2ccccc2)s1` gave G9a block -10.4%, JMJD2A Tudor inh 2.3%, Sfp PPTase inh 12.8%, HP1b binding inh 27.9%, PLK1 PBD inh -6.2% and BAZ2B inh -19.5%.
`CCOC(=O)Cn1nnnc1CN(Cc1ccc(OC)cc1)Cc1cc2cc(CC)ccc2[nH]c1=O` gave G9a block inconclusive, JMJD2A Tudor inh -25.6%, Sfp PPTase inh 17.8µM*, HP1b binding inh -3.8%, PLK1 PBD inh -7.6% and BAZ2B inh -21.9%.
`N#CC1=C(N)C2=CCCC[C@H]2[C@H](c2ccc(Br)cc2)C1(C#N)C#N` gave G9a block inconclusive, JMJD2A Tudor inh -26.4%, Sfp PPTase inh 7.08µM*, HP1b binding inh 42.7%, PLK1 PBD inh inconclusive and BAZ2B inh -33.8%.
`CN(CC(=O)Nc1ccc(F)cc1)C(=O)COC(=O)/C=C/c1ccccc1[N+](=O)[O-]` gave G9a block 0.3%[12.7 µM], JMJD2A Tudor inh -7.4%, HP1b binding inh 19.8%, PLK1 PBD inh -15.3% and BAZ2B inh 6.3%.
Screening Cc1cccc(N2CCN(Cc3oc(CO)cc(=O)c3O)CC2)c1C returned G9a block 4.7%[12.7 µM], JMJD2A Tudor inh inconclusive, Sfp PPTase inh -20.8%, HP1b binding inh 25.1%, PLK1 PBD inh 0.2% and BAZ2B inh -36.9%.
`CNS(=O)(=O)c1cc(C(=O)O)ccc1OC` gave G9a block 7.9%, JMJD2A Tudor inh 12.6µM*, Sfp PPTase inh 26.2%, HP1b binding inh 11.6%, PLK1 PBD inh 26.7µM* and BAZ2B inh -17.5%.
`Cc1ccc(N2C(=O)[C@@H]3C(c4cccnc4)=NO[C@@H]3C2=O)cc1` gave G9a block -14.8%[12.7 µM], JMJD2A Tudor inh -20.6%, Sfp PPTase inh 50.1µM*, HP1b binding inh 21.8%, PLK1 PBD inh -9.3% and BAZ2B inh -4.8%.

Compound activity: PubChem, National Center for Advancing Translational Sciences (NCATS)
